# Activity calls are given as the source filed them.
# Assays:
# [1] = compound effects on lung adenocarcinoma cell viability – A549, calcein-AM fluorescence, 48 h, basal, profiling panel (AID 1162); conditions: higher = more signal
# [2] = compound effects on differentiated 3T3-L1 adipocyte viability – cell-based, 3T3-L1 adipocytes, calcein-AM fluorescence, 48 h, basal, profiling panel (AID 1163); conditions: 3T3-L1 adipocytes viability, higher = more signal
# [3] = compound effects on hepatocellular carcinoma cell viability – HepG2, calcein-AM fluorescence, 48 h, basal, profiling panel (AID 1164); conditions: higher = more signal
# [4] = compound effects on multiple myeloma cell viability – MM1S, calcein-AM fluorescence, 48 h, basal, profiling panel (AID 1165); conditions: higher = more signal
# [5] = calcein-AM signal in unstimulated myeloma cells – cell-based, calcein-AM fluorescence, 48 h, PK04 Diversity Set, profiling panel (AID 1166); conditions: RPMI8226 myeloma viability, higher = more signal;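 further: cells grown under basal conditions without added stimulus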
# [6] = JC-1 mitochondrial signal, unstimulated HepG2 cells – cell-based, JC-1 fluorescence, 24 h, 100 nL compound, profiling panel (AID 1167); conditions: HepG2 mitochondrial potential, higher = more signal
# [7] = JC-1 mitochondrial signal, unstimulated adipocytes – cell-based, JC-1 fluorescence, 3T3-L1 adipocytes, 24 h, 100 nL compound, profiling panel (AID 1168); conditions: JC-1 mitochondrial fluorescence, higher = more signal, called active from +8 up or from −8 down
# [8] = JC-1 mitochondrial signal, unstimulated myeloma cells – cell-based, JC-1 fluorescence, RPMI8226, 24 h, 100 nL compound, profiling panel (AID 1169); conditions: JC-1 mitochondrial potential fluorescence, higher = more signal
# [9] = JC-1 mitochondrial signal, unstimulated MM1S myeloma – cell-based, JC-1 fluorescence, 24 h, 100 nL compound, profiling panel (AID 1170); conditions: MM1S mitochondrial potential, higher = more signal
# [10] = resazurin metabolic signal in A549 cells – cell-based, resazurin fluorescence, 24 h, PK04 Diversity Set, profiling panel (AID 1171); conditions: A549 viability, higher = more signal, called active from +8 up or from −8 down
# Further: test concentration not given here.
Structure (SMILES),z-score [1],z-score [2],z-score [3],z-score [4],z-score [5],z-score [6],z-score [7],z-score [8],z-score [9],z-score [10]
COc1ccc(O[C@H]2C=C[C@@H](c3ccccc3)O[C@@H]2COC(=O)CCC(C)=NOC[C@@H](O)[C@H]2O[C@@H]3OC(C)(C)O[C@@H]3[C@H]2O)cc1,1.11,-0.519,0.26,0.152,-0.0547,-0.42,0.157 (inactive),-0.299,-0.199,0.138 (inactive)
CCN1C(=O)[C@@H]2[C@H]3C(=CC[C@@H]2C1=O)C1(OCCCO1)[C@H]1O[C@H]1[C@H]3O,-4.56,-1.03,-4.61,-3.56,-3.24,-3.62,-5.63 (inactive),-1.04,-3.04,-3.14 (inactive)
CCc1cc2c(nc1CC)CCN(CCC(C)=NOC[C@H]1O[C@H](c3ccccc3)C=C[C@@H]1Oc1ccc(OC)cc1)C2,-0.67,0.765,-0.106,-2.03,-2.35,5.61,-1.1 (inactive),-0.0846,0.0581,0.364 (inactive)
C#CCCCON=C1C[C@@H](O)[C@@H](O)[C@@H]2[C@@H]3C(=O)N(CCC(=O)OCC)C(=O)[C@@H]3CC[C@H]12,0.278,0.73,0.249,-0.0993,0.111,0.0972,-0.367 (inactive),0.0174,-1.36,-1.11 (inactive)
CC(C)=CCCC(C)=CCON=C1C[C@@H](O)[C@@H](O)[C@@H]2[C@@H]3C(=O)N(c4ccc(F)cc4F)C(=O)[C@@H]3CC[C@@H]12,-1.34,0.425,-0.354,-0.586,-1.47,0.208,-1.28 (inactive),-0.163,-0.356,-0.179 (inactive)
CC(C)CON=C1C[C@@H](O)[C@@H](O)[C@@H]2[C@@H]3C(=O)N(C4CCCCC4)C(=O)[C@@H]3CC[C@@H]12,-0.162,0.617,-0.323,-0.34,-0.271,-1.21,-0.49 (inactive),-0.0174,0.268,-0.048 (inactive)
C#CCCCON=C1C[C@@H](O)[C@@H](O)[C@@H]2[C@@H]3C(=O)N(Cc4ccccc4)C(=O)[C@@H]3CC[C@@H]12,0.307,-0.198,-0.732,-0.488,0.199,0.793,0.89 (inactive),-0.323,-0.467,0.37 (inactive)
COC(=O)CC=C[C@@H](C)[C@@H](C=NOC[C@H]1O[C@H](c2ccccc2)C=C[C@@H]1Oc1ccc(OC)cc1)NS(=O)(=O)c1ccc(C)cc1,-1.31,-0.486,-0.43,-1.7,-1.2,0.0495,-1.06 (inactive),0.689,-0.077,-0.374 (inactive)
CCOC(=O)NN=C1C[C@@H](O)[C@@H](O)[C@@H]2[C@@H]3C(=O)N(Cc4ccc5c(c4)OCO5)C(=O)[C@@H]3CC[C@H]12,-0.257,-0.132,0.473,0.457,-0.0903,-0.268,-0.754 (inactive),0.386,-1.34,-0.027 (inactive)
O=C1C=C[C@@H](O)[C@@H]2[C@@H]3C(=O)N(C[C@@H]4CCCO4)C(=O)[C@@H]3CC[C@@H]12,-0.663,0.316,0.324,-0.121,0.757,1.09,0.0236 (inactive),-0.643,0.744,-0.379 (inactive)
CCC=CCCC(OC(=O)c1ccc(Br)cc1)C1=CCCCC1=O (stereo not given),-0.211,-0.648,-0.805,-3.68,-3.51,-1.12,-0.711 (inactive),-0.449,-1.97,0.863 (inactive)
CCOC(=O)C1=NO[C@@]2(C=C(Br)C3(OCCCO3)[C@H]3O[C@H]32)C1,-0.433,0.672,0.0307,0.777,-0.468,0.448,0.139 (inactive),-0.723,0.308,-0.542 (inactive)
COC(=O)CC=C[C@@H](C)[C@@H](C=NO[C@@H]1O[C@H](COC(C)=O)[C@@H](OC(C)=O)[C@H](OC(C)=O)[C@H]1OC(C)=O)NS(=O)(=O)c1ccc(C)cc1,-0.4,-0.387,-0.416,0.27,-1.81,-0.365,-1.39 (inactive),-0.736,0.049,-0.251 (inactive)
CCOC(=O)[C@H](CC(C)C)NC(=O)CCC1CC(OC(=O)NCc2cccc3ccccc23)CC2(CCCC(COC(=O)NCCOC)O2)O1 (stereo not given in full),2.3,0.217,0.442,-0.441,0.643,1.01,-0.356 (inactive),-0.198,-0.834,0.781 (inactive)
CCOC(=O)[C@H](CC(C)C)NC(=O)CCC1CC(OC(=O)NCCc2ccc(F)cc2)CC2(CCCC(COC(=O)NCCc3ccccc3OC)O2)O1 (stereo not given in full),0.239,-0.227,-0.204,-1.35,-1.41,0.481,0.293 (inactive),-0.106,-0.878,-0.311 (inactive)
O=c1n(Cc2cc3c(cc2Cl)OCO3)c(=O)n2n1CC[C@@H]1C(=NOCc3ccccc3)[C@H]3O[C@H]3[C@@H](O)[C@@H]12,0.7,-0.362,0.941,-0.64,0.341,1.1,0.218 (inactive),0.185,0.178,-1.11 (inactive)

Structure (SMILES),z-score [1],z-score [2],z-score [3],z-score [4],z-score [5],z-score [6],z-score [7],z-score [8],z-score [9],z-score [10]
C#CCCCON=C1[C@H]2CCn3c(=O)n(C)c(=O)n3[C@H]2[C@H](O)[C@@H]2O[C@H]12,0.0083,-0.421,0.716,-0.85,-0.801,0.398,0.206 (inactive),-0.253,0.00711,-0.576 (inactive)
CCN1C(=O)[C@H]2[C@H]3[C@H](O)[C@H](O)CC(=NOC[C@H]4O[C@H](c5ccccc5)C=C[C@@H]4Oc4ccc(OC)cc4)[C@@H]3CC[C@H]2C1=O,0.964,-0.471,0.644,-1.98,-2.23,-0.627,0.0264 (inactive),-1.24,-0.409,-0.531 (inactive)
COCCNC(=O)OCC1CCCC2(CC(OC(=O)NCc3ccc4c(c3)OCO4)CC(CCC(=O)N[C@@H](C)C(=O)OC)O2)O1 (stereo not given in full),0.122,-0.0741,-1.29,0.463,-2.51,-0.802,-0.628 (inactive),0.934,-0.318,1.66 (inactive)
COC(=O)[C@@H]1CC[C@H](C)[C@@H](c2ccc(C)cc2)N1C(=O)c1ccc(C=NO[C@H](C)c2cn([C@@H]3COC[C@H]3O)nn2)cc1,0.278,-1.16,-0.482,0.673,-0.486,-1.12,-0.579 (inactive),-0.916,-0.985,0.339 (inactive)
COc1cccc([C@H]2Oc3ccc(OC)cc3C(=NO[C@H](C)c3cn([C@H](CO)Cc4ccccc4)nn3)[C@@H]2O)c1,-0.16,0.131,-0.489,-0.0922,-0.719,-1.81,-3.16 (inactive),-0.0494,-0.252,0.286 (inactive)
CC(C)=CCCC(C)=CCON=C1C[C@@H](O)[C@@H](O)[C@@H]2[C@@H]3C(=O)N(Cc4ccccc4)C(=O)[C@@H]3CC[C@H]12,-0.424,0.753,-0.908,-0.13,-1.41,1.66,-0.468 (inactive),0.394,-0.0142,0.539 (inactive)
CO[C@H]1COC(=O)[C@@H](Cc2ccccc2)NC(=O)[C@@H](C)COC(=O)CCC[C@@H]1C,0.704,0.0955,0.577,-0.267,-0.283,-0.212,0.00303 (inactive),-0.161,-1.23,0.6 (inactive)
C[C@@H]1C=CCC(=O)OC[C@H]2O[C@@H](C=C[C@@H]2O)[C@H](C)C=CCC(=O)OC1,0.164,-0.0309,1.37,0.35,0.72,0.909,1.27 (inactive),-0.0914,1.21,-0.976 (inactive)
CO[C@@H]1C=CCC(=O)N2CCC[C@H]2C(=O)OC[C@@H](C)C(=O)OC[C@H]1C,0.623,0.244,1.17,0.138,-0.267,0.848,0.00578 (inactive),-0.257,0.269,0.585 (inactive)
COC(=O)[C@H](C)NC(=O)CCC1CC(OC(=O)NCCc2ccc(F)cc2)CC2(CCCC(COC(=O)NCCC(C)C)O2)O1 (stereo not given in full),1.22,0.464,-0.814,-3.65,-0.883,-0.591,0.521 (inactive),0.198,-1.51,0.693 (inactive)
C[C@H](ON=C1[C@H]2CCn3c(=O)n(-c4ccccc4)c(=O)n3[C@H]2[C@H](O)[C@@H]2O[C@H]12)c1cn([C@H](CO)Cc2ccccc2)nn1,-0.142,-0.443,0.115,-0.403,-0.533,-0.633,-1 (inactive),-0.243,0.155,-0.16 (inactive)
CC(C)=CCCC(C)=CCON=C1C[C@@H](O)[C@@H](O)[C@@H]2[C@@H]3C(=O)N(c4cccc(Oc5ccccc5)c4)C(=O)[C@@H]3CC[C@@H]12,-1.19,0.18,-0.795,-2.22,-3.96,-1.26,0.641 (inactive),-0.805,0.251,0.919 (inactive)
COc1ccc(C#C[C@@H]2C=C[C@H](OC(C)=O)[C@@H](COC(C)=O)O2)cc1,-0.142,0.49,0.419,-3.54,-2.65,-1.52,-0.197 (inactive),-0.437,-2.68,-0.0296 (inactive)
CCOC(=O)NN=C1C[C@@H](O)[C@@H](O)[C@@H]2[C@@H]3C(=O)N(c4cccc(Oc5ccccc5)c4)C(=O)[C@@H]3CC[C@@H]12,-0.382,0.279,-1.56,-0.454,-0.423,-0.0933,-0.451 (inactive),-0.0715,0.524,-0.0206 (inactive)
CCOC(=O)CCN1C(=O)[C@H]2[C@H]3[C@H](O)[C@H](O)CC(=NNC(=O)OCc4ccccc4)[C@@H]3CC[C@H]2C1=O,-0.0996,0.902,0.554,0.457,-0.359,-0.398,-0.773 (inactive),0.279,-0.614,-0.744 (inactive)
O=C1C[C@@H](O)[C@@H](O)[C@@H]2[C@@H]3C(=O)N(c4cccc(Oc5ccccc5)c4)C(=O)[C@@H]3CC[C@H]12,-0.0402,-0.231,0.0658,0.258,-0.0527,-0.101,-1.02 (inactive),-0.308,0.258,0.16 (inactive)

# — PubChem BioAssay
